Reference: PubChem BioAssay
Several values for one entry are separate records, joined by “and”; a condition that tells them apart may be missing. Equal values may be shown once. Unmarked numbers belong to inactive results.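 Rule for the calls: active = compounds whose cell count with miR-34 switched on is under 0.7 times the count with it off; inactive = the rest.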

experiment: viability loss with induced miR-34 in A549 – imaging, A549 dox-inducible miR-34, nuclei and caspase counts, primary screen (AID 1347080); conditions: A549 miR-34 inducible, Hoechst nuclei count, 48 h; hits give low values; cell number ratio, induced over uninduced; note: test concentration not given here

Compound | fold change
NC(=O)c1ncn([C@@H]2O[C@H](CO)[C@@H](O)[C@H]2O)c1O | 1.09
CCN1CCN(C(=O)N[C@@H](C(=O)N[C@@H]2C(=O)N3C(C(=O)O)=C(CSc4nnnn4C)CS[C@H]23)c2ccc(O)cc2)C(=O)C1=O | 0.863 and 0.844
CC(C)(C)NC(=O)[C@H]1CC[C@H]2[C@@H]3CC[C@H]4NC(=O)C=C[C@]4(C)[C@H]3CC[C@]12C | 0.927 and 0.774
CC(=O)O[C@H]1C[C@@H]2CC[C@@H]3[C@H](CC[C@@]4(C)[C@H]3C[C@H]([N+]3(C)CCCCC3)[C@@H]4OC(C)=O)[C@@]2(C)C[C@@H]1N1CCCCC1 | 0.831
CNC[C@H](O)c1ccc(O)c(O)c1 | 0.963
Nc1ccc(S(N)(=O)=O)cc1 | 0.863 and 1.01 and 0.955
C[C@@](Cc1ccc(O)c(O)c1)(NN)C(=O)O | 0.855 and 0.878 and 0.94
CO[C@@]12[C@H](COC(N)=O)C3=C(C(=O)C(C)=C(N)C3=O)N1C[C@@H]1N[C@@H]12 | 1.21 and 1.12
CC(=O)O[C@]1(C(C)=O)CC[C@H]2[C@@H]3C=C(Cl)C4=CC(=O)[C@@H]5C[C@@H]5[C@]4(C)[C@H]3CC[C@@]21C | 0.956 and 0.85
CCC(=O)O[C@]1(C(=O)SCF)[C@H](C)C[C@H]2[C@@H]3C[C@H](F)C4=CC(=O)C=C[C@]4(C)[C@@]3(F)[C@@H](O)C[C@@]21C | 0.882 and 0.864
